Measured values as given in PubChem BioAssay (NCI).
Compounds without any hit were thinned out: in the full panel of roughly 83,000, 20% have a hit.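 Testing used 96-well plates and a 48-hour single-concentration exposure. Example: -40 means 40% of the starting cells died.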 The source made the active and inactive calls. Rule for the calls: active = growth percent below 10; inactive = the rest.

Key:
Assay in all cases: NCI-60 one-dose screen, 48 h (100 = growth as untreated, 0 = no growth, -100 = all killed)
Settings in all cases: 10 µM unless noted
[1] = test system: RPMI-8226 leukemia
[2] = test system: OVCAR-8 ovarian
[3] = test system: OVCAR-5 ovarian
[4] = test system: OVCAR-4 ovarian
[5] = test system: SK-OV-3 ovarian
[6] = test system: IGROV1 ovarian
[7] = test system: OVCAR-3 ovarian
[8] = test system: HS 578T breast
[9] = test system: NCI/ADR-RES ovarian
[10] = test system: BT-549 breast
[11] = test system: MDA-MB-435 melanoma
[12] = test system: SW-620 colon
[13] = test system: MCF7 breast
[14] = test system: HCT-116 colon
[15] = test system: HCC-2998 colon
[16] = test system: KM12 colon
[17] = test system: T-47D breast

Measured: growth

CN(C)S(=O)(=O)n1cnc([C@@H]2[C@@H]3C(=O)OC[C@@H]3C[C@]23N=CN(Cc2ccccc2)C3=O)c1
inactive: [2] 107% | [3] 96.7% | [4] 79.6% | [5] 107% | [6] 113% | [7] 105% | [8] 100% | [9] 102% | [10] 116% | [11] 108% | [12] 97.3% | [13] 100% | [14] 100% | [15] 98.6% | [16] 104%
active: [1] -8.51%

CCCCOc1ccc(NC(=O)n2nc(N=NN(C)C)c3ccc(Cl)cc32)cc1
inactive: [1] 92.7% | [2] 105% | [3] 103% | [4] 96.6% | [5] 86% | [6] 82.8% | [7] 104% | [8] 93.6% | [9] 98.3% | [10] 98.8% | [11] 106% | [12] 106% | [13] 85.2% | [14] 91.3% | [15] 113% | [16] 110%

COc1ccc(-c2cc(-c3ccc(Nc4nc(Nc5ccccc5)nc(Nc5ccc(Cl)cc5)n4)cc3)nc(N)n2)cc1
active: [15] -7.72%
inactive: [1] 50.5% | [2] 79% | [3] 66.5% | [4] 56.5% | [5] 119% | [6] 39.2% | [7] 52.6% | [9] 69.3% | [17] 35.5% | [10] 82.1% | [11] 66.6% | [12] 80% | [13] 22.6% | [14] 38.1% | [16] 39.9%

N#Cc1c(-c2ccc(C(F)(F)F)cc2)cc(N2CC(O)C2)n2c1nc1ccccc12
inactive: [1] 78.8% | [2] 19.4% | [3] 77.5% | [5] 18.8% | [6] 60.9% | [7] 48.4% | [9] 38.3% | [17] 36.1% | [10] 37.9% | [11] 83.7% | [12] 82.8% | [13] 81.6% | [14] 55.4% | [15] 95.6% | [16] 74.2%
active: [4] -29.8%

CN(C)c1ccc(-c2cc(-c3ccc(Nc4nc(Nc5ccccc5)nc(Nc5ccc(Cl)cc5)n4)cc3)nc(N)n2)cc1
inactive: [1] 34.1% | [2] 51.3% | [3] 36.6% | [4] 49.6% | [5] 85.4% | [6] 39.2% | [7] 49.5% | [9] 15.5% | [17] 29.3% | [10] 51.4% | [11] 49.2% | [12] 67.9% | [13] 19.1% | [16] 36.6%
active: [14] 7.76% | [15] -8.31%
